Screening data (PubChem BioAssay)
Sampled rows, rich in hits. Any-hit rate of the full collection: about 2.8%.
dFosB act: activators of mouse delta FosB homodimer; P13346; purified delta FosB, TAMRA-CDK5 oligo fluorescence polarization; percent of positive-control signal above neutral wells; activation, % at 25 µM; 340,000 tested, 0.99% active; AID 493131;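 active = mean activation above about 17%, with every replicate also reaching it, limit read from the data, passing the limit was not always enough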
Target sequence (P13346 whole entry, looked up): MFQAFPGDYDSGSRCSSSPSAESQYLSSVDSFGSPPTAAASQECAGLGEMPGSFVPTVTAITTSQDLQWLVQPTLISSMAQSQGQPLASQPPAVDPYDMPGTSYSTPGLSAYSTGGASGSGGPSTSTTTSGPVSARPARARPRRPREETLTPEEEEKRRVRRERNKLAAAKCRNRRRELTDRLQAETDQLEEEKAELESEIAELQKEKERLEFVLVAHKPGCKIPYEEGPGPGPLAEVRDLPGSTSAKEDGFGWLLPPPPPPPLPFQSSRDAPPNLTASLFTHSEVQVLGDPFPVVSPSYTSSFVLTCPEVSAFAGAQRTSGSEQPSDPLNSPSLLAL
PglD inh: blocks C. jejuni PglD acetyltransferase activity; 360,000 tested, 0.098% active; purified PglD enzyme, DTNB colorimetric CoA detection; AID 602405; inhibition, % at 12.5 µM; in the data active = inhibition above about 16%, passing the limit was not always enough
CDK5 inh: CDK5/p35 (human) kinase inhibition. Q00535+Q15078. Recombinant CDK5/p35, ADP-Glo luminescence, 60 min. inhibition, % at 10 µM. 330,000 tested, 0.01% active. AID 488839;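 active = highest replicate inhibition of at least 50% and at least 75% of replicates reaching 50%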;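 also: plate controls were DMSO neutral control for no effect and GW8510 at 10 µM for full effect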
SIRT5 block: sirtuin-5 (human) deacylase inhibition; inhibition, % at 15 µM; 330,000 tested, 1.1% active; AID 652115; Purified SirT5, succinyl-peptide AMC, trypsin-coupled fluorescence; in the data active = inhibition above about 15%
Target sequence (Q9NXA8 whole entry, looked up): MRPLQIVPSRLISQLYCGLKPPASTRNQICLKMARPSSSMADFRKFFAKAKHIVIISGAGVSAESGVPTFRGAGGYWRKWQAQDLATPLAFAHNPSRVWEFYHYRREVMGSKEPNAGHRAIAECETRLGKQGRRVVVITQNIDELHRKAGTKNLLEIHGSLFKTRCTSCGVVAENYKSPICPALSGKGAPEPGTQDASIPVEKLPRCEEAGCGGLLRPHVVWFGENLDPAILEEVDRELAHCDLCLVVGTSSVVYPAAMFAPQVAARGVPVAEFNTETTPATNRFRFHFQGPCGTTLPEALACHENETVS
PvdQ acylase: blocks Pseudomonas aeruginosa PvdQ acylase activity; purified PvdQ acylase, fluorescence plate reader; inhibition, % at 10 µM; 340,000 tested, 0.063% active; AID 488965; in the data active = inhibition above about 30%, passing the limit was not always enough;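 also: 0% = vehicle neutral wells and 100% = reference inhibitor wells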
FGF22 binding: FGF22 (human) thermal shift binding; Q9HCT0; recombinant FGF22 thermal shift, SYPRO orange fluorescence; percent of sucrose octasulfate shift, DMSO zero; activity (Tm shift, normalised), % at 9.99 µM; 340,000 tested, 1.5% active; AID 651658;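 active = mean Tm shift, scaled 0 neutral to 100 positive control, at about 1.3% or above, every replicate too, limit read from the data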
Starred values were filed as active, the others as inactive; x = no result given; ! = a repeat was not active.

SMILES | dFosB act | PglD inh | CDK5 inh | SIRT5 block | PvdQ acylase | FGF22 binding
C[C@H]1CCCCO[C@H](CN(C)C(=O)CCC(F)(F)F)[C@@H](C)CN([C@@H](C)CO)C(=O)c2cc(NS(=O)(=O)c3ccc(Cl)cc3)ccc2O1 | x | 0 | x | 15* | x | -1
Cc1cccc(Nc2nc(NCc3ccco3)c3ccccc3n2)c1 | 38* | x | 0 | -2 | -4 | 0
Cc1cc(C(=O)Nc2cccc3c2O[C@H](CN(C)C(=O)Nc2ccc(F)cc2)[C@@H](C)CN([C@@H](C)CO)C3=O)n(C)n1 | x | 2 | x | -3 | x | 0
COc1ccc2nc(C)cc(N/N=C/c3cccc(OC)c3O)c2c1 | -119 | -10 | 0 | -2 | -4 | -1
COc1ccc(CN(C)C[C@@H]2OCCCC[C@@H](C)Oc3ccc(NC(=O)Cc4ccccc4)cc3C(=O)N([C@@H](C)CO)C[C@@H]2C)cc1 | x | -1 | x | x | x | 0
COc1ccc(S(=O)(=O)N(C)C[C@H]2Oc3c(NC(=O)c4cc(C)nn4C)cccc3C(=O)N([C@@H](C)CO)C[C@@H]2C)cc1 | x | 1 | x | 3 | x | 1
Cc1noc(C)c1NC(=O)Nc1ccc2c(c1)C(=O)N([C@@H](C)CO)C[C@H](C)[C@H](CN(C)Cc1ccc(C(F)(F)F)cc1)OCCCC[C@H](C)O2 | x | -1 | x | 15 | x | 0
COc1cccc(S(=O)(=O)N(C)C[C@@H]2Oc3cc(C4=CCCCC4)ccc3S(=O)(=O)N([C@H](C)CO)C[C@@H]2C)c1 | x | -2 | x | 26* | x | 0
Cc1ccc(CNC(=O)N[C@@H](Cc2ccccc2)C(=O)O)cc1 | -1 | -6 | -1 | 17* | -6 | 0
COc1cc(-c2nc3cccc(C)n3c2NCC2CCCO2)ccc1O (stereo not drawn) | -3 | x | 1 | -3 | -8 | 43*
O=c1oc(CCO)cc2ccc(C#Cc3ccsc3)cc12 | -10 | 4 | 0 | 17* | 9 | 0
COc1ccc(-c2onc3ccc(Br)cc23)cc1 | 7 | 4 | -1 | x | 34* | x
O=C(C[C@H]1CC[C@H](NC(=O)c2ccncc2)[C@@H](CO)O1)Nc1ccccc1 | x | -1 | x | 6 | x | 0
CCOc1ccc(NC(=O)Nc2cc(-c3ccccc3)sc2C(=O)OC)cc1 | -7 | -4 | 2 | 16* | 14 | 0
Cc1ccc(S(=O)(=O)N2C[C@H]3O[C@H](CNS(=O)(=O)c4ccccc4C)CC[C@H]32)cc1 | x | x | x | 0 | x | x
CCCN1C[C@H](C)[C@@H](OC)CN(C)C(=O)c2ccc(NC(=O)Nc3c(C)noc3C)cc2OC[C@H]1C | x | 0 | x | 2 | x | 0
Cc1ccc(-c2csc(N3CCN(c4cc5c(cc4Cl)nc(-c4ccncc4)n5CCN4CCCCC4)CC3)n2)cc1 | 22* | 10 | 0 | x | -15 | 0
CC(C)NC(=O)N(C)C[C@H]1Oc2ccc(NC(=O)Nc3ccc(F)cc3)cc2C(=O)N([C@@H](C)CO)C[C@@H]1C | x | 1 | x | -2 | x | 0
C[C@H](NC(=O)c1ccccc1)C(=O)Nc1nc(-c2ccccn2)cs1 | -8 | x | 1 | -4 | -10 | 43*
Cc1cccc(C(=O)O/N=C(\N)c2cccc([N+](=O)[O-])c2)c1 | -3 | -6 | 9 | -3 | 5 | 0
COc1ccccc1NC(=O)Nc1nnc(CC(=O)Nc2ccccc2C)s1 | 26* | x | -4 | 2 | -13 | 0
O=C(Cn1c2ccc(F)cc2c2nc3n(c(=O)c21)CCS3)Nc1ccc(Cl)cc1F | 21* | 4 | 2 | 0 | 6 | 0
O=C(C[C@H]1CC[C@H](NC(=O)Nc2ccc3c(c2)OCO3)[C@@H](CO)O1)NCc1ccc(Cl)cc1 | x | 2 | x | 3 | x | 1
CCC(=O)c1ccc(OCC(O)CNC2CCCC2)cc1 (stereo not drawn) | 16* | -7 | 0 | -2 | -12 | 0
C[C@@H](NC(=O)C[C@H]1CC[C@@H](NS(=O)(=O)c2cccc(F)c2)[C@H](CO)O1)c1ccccc1 | x | 4 | x | -4 | x | 0
SMILES | dFosB act | PglD inh | CDK5 inh | SIRT5 block | PvdQ acylase | FGF22 binding
Cc1cc2oc(C(=O)Nc3ccc(S(=O)(=O)Nc4ncccn4)cc3)c(C)c2cc1Cl | 0 | -1 | -1 | 0 | 0 | 0
COc1ccc([Si](C)(C)[C@H]2[C@H](CCO)O[C@@]3(C(=O)N(Cc4cccc(NC(=O)[C@H](C)O)c4)c4ccccc43)[C@@H]2C)cc1 | x | -4 | x | 3 | x | 2.9*
COc1ccc(C=O)c2[nH]c3c(Cl)ncnc3c12 | -13 | -3 | 1 | 17* | -15 | 0
O=C(COc1ccccc1)Nc1c(Cl)ccc2nsnc12 | 3 | -4 | 2 | 2 | -12 | 0
O=C1[C@@H](Oc2ccccc2)[C@@H](c2ccccc2)N1c1ccccc1 | -1 | -5 | 0 | -2 | -4 | 0
O=C(N[C@H]1CC[C@H](CCn2cc(-c3ccc(F)cc3)nn2)O[C@@H]1CO)c1cnccn1 | x | 0 | x | 1 | x | 0
CN(C)CC#Cc1ccc([C@@H]2[C@@H](CO)N3C(=O)CN(C(=O)c4ccccc4)C[C@@H]23)cc1 | x | x | x | 0 | x | x
Cn1c(=O)n(Cc2ccccc2F)c(=O)c2c1nc1n2CCN1Cc1ccco1 | -4 | 5 | -3 | -3 | -10 | 43*
O=C(NCCCn1ccnc1)c1nn2c(C(F)(F)F)cc(-c3ccccc3)nc2c1Cl | -12 | -2 | 0 | 1 | 51* | 0
CCOCCOC(=O)c1[nH]c2c(c1C)C(=O)CC(c1ccc(N(C)C)cc1)C2 (stereo not drawn) | 0 | 3 | 2 | x | 6 | 0
CN(C)/C=N/c1nc2ncc(-c3ccc(Cl)cc3)c(/N=C/N(C)C)n2n1 | -9 | 6 | 0 | -1 | 17 | 43*
CC(=O)N/N=C(\C)CCc1ccccc1 | 9 | x | 1 | 2 | -13 | 0
COCC(=O)N1CC2(C1)[C@H](c1ccc(C3=CCCC3)cc1)[C@@H](CO)N2C(=O)COC | x | x | x | -3 | x | 0
Cc1ccc(S(=O)(=O)N(C)C[C@@H]2Oc3cc(C#Cc4ccccc4)ccc3S(=O)(=O)N([C@@H](C)CO)C[C@H]2C)cc1 | x | 1 | x | 0 | x | 0
COc1ccc2cc3c(N)nn(C(=O)c4ccc(F)cc4)c3nc2c1 | 8 | x | 1 | -1 | 10 | 0
Cc1ccc(S(=O)(=O)N(C)C[C@H]2Oc3c(NC(=O)C4CCOCC4)cccc3C(=O)N([C@@H](C)CO)C[C@H]2C)cc1 | x | -3 | x | 0 | x | 0
Cc1ccc(C(=O)N/N=C/c2cc(Br)ccc2O)cn1 | -8 | 0 | 1 | 0 | 1 | 0
COc1ccccc1N1CCN(C(C)C(=O)N2CC(C)OC(C)C2)CC1 (stereo not drawn) | -3 | 5 | -1 | 20* | -15 | 0
O=C(C[C@H]1CC[C@H]2[C@@H](COC[C@@H](O)CN2S(=O)(=O)c2cccc(F)c2)O1)Nc1ccccc1 | x | 0 | x | 0 | x | 0
COc1ccc(S(=O)(=O)N2CCCCN3[C@@H](CO)[C@H](c4ccc(C#CC(C)C)cc4)[C@@H]3C2)cc1 | x | -4 | x | 15* | x | 0
CC(C)(C)c1ccc(-c2nc3[nH]c(=O)cc(NC(=O)c4ccco4)n3n2)cc1 | -15 | 0 | -1 | -7 | -17 | 14*
CCn1c(C)nc2cc(C(=O)OC)ccc21 | -4 | x | 1 | 1 | 2 | 43*
